Calls of active or inactive are those of the source. How the source made its calls: active means hit-call score of the fitted dose curve at least 0.9, where 1 is the maximum; inactive means score below 0.9.
Experiments:
[1] = molecular target: Nuclear respiratory factor 1 (Homo sapiens) (UniProt Q16656); test: ATG_NRF1_CIS: Attagene CIS-FACTORIAL HepG2 Assay for human Nuclear Respiratory Factor 1 (NRF1) Orphan Gene (AID 2282987); conditions: HepG2 NRF1 cis-element reporter, Attagene multiplex; actives raise or lower the signal
Method in brief: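 Human hepatoma HepG2 cells carrying transfected promoter-regulated reporter units were incubated with test chemicals for 24 h. Reporter transcripts were measured by RT-PCR plus capillary electrophoresis, and endpoints derived by bidirectional fitting with DMSO as baseline.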

[2] = ATG_NFI_CIS: Attagene CIS-FACTORIAL HepG2 Assay for human Nuclear Factor I (NFI) (AID 2282989); conditions: HepG2 cis-regulatory reporter, NFI response element transcription; actives raise or lower the signal
Method in brief: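 Transient MRTU transfection of HepG2 → 24 h chemical dosing → total RNA, oligo(dT) RT → PCR, 6-FAM primer extension, HpaI cut → capillary electrophoresis. Endpoint fitted bidirectionally relative to DMSO.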

[3] = molecular target: Myc proto-oncogene protein (Homo sapiens) (UniProt P01106); test: ATG_Myc_CIS: Attagene CIS-FACTORIAL HepG2 Assay for human Myelocytomatosis (Myc) Proto-Oncogene Transcription Factor (AID 2282990); conditions: HepG2, Attagene cis-reporter transcription factor activity; actives raise or lower the signal
Method in brief: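 Cells of the HepG2 human liver line bear multiple cis-driven reporter transcription units. Reporter mRNA after 24 h exposure is reverse-transcribed, amplified, labelled and resolved by capillary electrophoresis, with gain- or loss-of-signal fitting relative to DMSO.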

[4] = ATG_NRF2_ARE_CIS: Attagene CIS-FACTORIAL HepG2 Assay for human Nuclear Factor Erythroid 2 Related Factor 2 (NFR2) response to Antioxidant Response Elements (ARE) (AID 2282992); conditions: HepG2 Attagene ARE/NRF2 reporter, transcription factor activity; actives raise or lower the signal;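 on AC50: reporter mRNA level measured by RT-PCR and capillary electrophoresis fluorescence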
Method in brief: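 Fluorescence intensity of reporter-specific cDNA fragments, separated by capillary electrophoresis, reflects mRNA induction in transfected HepG2 cells at 24 h. Activity is fitted bidirectionally, DMSO serving as baseline.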

[5] = ATG_Oct_MLP_CIS: Attagene CIS-FACTORIAL HepG2 Assay for human Octamer-Binding Transcription Factor (Oct) (AID 2282993); conditions: HepG2 Attagene cis-factorial Oct reporter, mRNA; actives raise or lower the signal
Method in brief: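 Transient MRTU transfection of HepG2 → 24 h compound treatment → RNA isolation, reverse transcription, PCR → 6-FAM primer extension, HpaI digest → capillary electrophoresis. Activity fitted both directions against DMSO.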

[6] = molecular target: Cellular tumor antigen p53 (Homo sapiens) (UniProt P04637); test: ATG_p53_CIS: Attagene CIS-FACTORIAL HepG2 Assay for human p53 Transcription Factor (AID 2282994); conditions: HepG2 p53 cis-element reporter, Attagene mRNA; actives raise or lower the signal
Method in brief: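 Transiently transfected HepG2 (multiple cis reporter transcription units); exposure 24 h; reporter RNA via RT-PCR, 6-FAM extension, 2 h HpaI digest at 37 C, CE detection; DMSO baseline.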

[7] = ATG_NF_kB_CIS: Attagene CIS-FACTORIAL HepG2 Assay for human Nuclear Factor Kappa B (NF-kB) (AID 2282991); conditions: HepG2 Attagene cis-factorial NF-kB reporter mRNA; actives raise or lower the signal
Method in brief: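 Multiplexed cis-reporter assay in transiently transfected HepG2. 24 h treatment; RNA isolated, RT-PCR, labelled fragments resolved by CE. DMSO baseline.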

[8] = BSK_3C_TissueFactor: BioMAP Diversity Plus: 3C Assay for Tissue Factor Biomarker Activity (AID 2282997); conditions: BioMAP 3C HUVEC, tissue factor biomarker readout; actives raise or lower the signal
Method in brief: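 HUVEC, 3C system, 24 h post-dose; Tissue Factor by ELISA; bidirectional fit vs DMSO baseline.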

[9] = BSK_3C_uPAR: BioMAP Diversity Plus: 3C Assay for Urokinase-type plasminogen activator receptor (uPAR) Biomarker Activity (AID 2282998); conditions: BioMAP 3C HUVEC, uPAR biomarker ELISA; actives raise or lower the signal
Method in brief: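 ELISA readout of uPAR on human vascular endothelium (umbilical vein primary cells), taken 24 h after chemical dosing. Increases and decreases are both fitted relative to DMSO vehicle.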

[10] = BSK_3C_VCAM1: BioMAP Diversity Plus: 3C Assay for Vascular cell adhesion molecule 1 (VCAM1) Biomarker Activity (AID 2282999); conditions: BioMAP 3C HUVEC, VCAM1 ELISA, cytokine-stimulated; actives raise or lower the signal
Method in brief: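 Activity fitted in both directions relative to DMSO, with ELISA measurement of the surface marker on primary HUVEC (3C) at 24 h post-treatment; parallel SRB staining (0.1% SRB, TCA-fixed, 560 nm) flagged overt cytotoxicity.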

Chain of Nuclear respiratory factor 1 (Homo sapiens) (Q16656 whole entry, looked up): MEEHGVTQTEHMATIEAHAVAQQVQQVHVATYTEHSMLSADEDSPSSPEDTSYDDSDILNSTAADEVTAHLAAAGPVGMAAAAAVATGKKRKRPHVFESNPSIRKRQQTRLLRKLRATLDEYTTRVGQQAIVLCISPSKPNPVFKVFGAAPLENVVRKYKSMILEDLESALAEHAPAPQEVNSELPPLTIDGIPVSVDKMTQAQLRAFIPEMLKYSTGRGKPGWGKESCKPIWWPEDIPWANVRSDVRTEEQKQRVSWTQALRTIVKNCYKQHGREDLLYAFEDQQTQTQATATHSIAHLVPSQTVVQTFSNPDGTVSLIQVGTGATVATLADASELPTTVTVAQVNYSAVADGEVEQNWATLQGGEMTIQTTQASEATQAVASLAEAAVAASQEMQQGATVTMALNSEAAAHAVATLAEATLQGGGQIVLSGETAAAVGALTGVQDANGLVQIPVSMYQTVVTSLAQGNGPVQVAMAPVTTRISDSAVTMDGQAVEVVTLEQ
Chain of Myc proto-oncogene protein (Homo sapiens) (P01106 whole entry, looked up): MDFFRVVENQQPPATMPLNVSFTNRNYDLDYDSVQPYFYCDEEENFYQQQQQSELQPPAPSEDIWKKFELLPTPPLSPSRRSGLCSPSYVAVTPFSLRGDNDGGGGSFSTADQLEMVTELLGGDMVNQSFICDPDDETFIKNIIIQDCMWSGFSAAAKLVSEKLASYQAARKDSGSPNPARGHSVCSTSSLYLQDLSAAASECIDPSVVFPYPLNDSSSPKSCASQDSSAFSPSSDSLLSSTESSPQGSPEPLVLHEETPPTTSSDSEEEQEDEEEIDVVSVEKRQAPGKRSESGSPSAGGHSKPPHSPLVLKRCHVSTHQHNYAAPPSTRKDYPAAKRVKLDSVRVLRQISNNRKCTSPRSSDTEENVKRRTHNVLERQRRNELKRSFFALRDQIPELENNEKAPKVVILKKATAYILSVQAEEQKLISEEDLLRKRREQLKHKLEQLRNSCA
Chain of Cellular tumor antigen p53 (Homo sapiens) (P04637 whole entry, looked up): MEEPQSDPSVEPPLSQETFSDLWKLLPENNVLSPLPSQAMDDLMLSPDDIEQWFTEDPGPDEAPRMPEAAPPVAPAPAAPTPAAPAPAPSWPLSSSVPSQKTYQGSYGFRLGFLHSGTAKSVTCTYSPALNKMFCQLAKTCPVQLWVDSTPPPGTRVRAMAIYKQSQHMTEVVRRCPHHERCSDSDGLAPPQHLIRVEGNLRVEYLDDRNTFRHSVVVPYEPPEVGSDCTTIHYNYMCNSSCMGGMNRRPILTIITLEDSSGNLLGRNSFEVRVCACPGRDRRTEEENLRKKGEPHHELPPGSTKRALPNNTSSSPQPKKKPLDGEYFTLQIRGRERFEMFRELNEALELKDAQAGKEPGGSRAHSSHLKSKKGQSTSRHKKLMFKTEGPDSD

C[C@H](CCC(=O)O)[C@H]1CC[C@H]2[C@@H]3CC[C@@H]4C[C@H](O)CC[C@]4(C)[C@H]3CC[C@]12C
outcome [1]: inactive
AC50 [2]: 100 µM (active)
AC50 [3]: 156 µM (active)
AC50 [4]: 45.4 µM (active)
outcome [5]: inactive
AC50 [6]: 100 µM (active)

CCO[Si](CC)(OCC)OCC
outcome [1]: inactive
outcome [2]: inactive
outcome [3]: inactive
outcome [7]: inactive
outcome [5]: inactive
outcome [6]: inactive

CC/C=C\CCOC(C)OCC (configuration not stated)
outcome [1]: inactive
outcome [2]: inactive
outcome [3]: inactive
outcome [4]: inactive

C=CCCCCCCCCC(=O)OCC
outcome [1]: inactive
outcome [2]: inactive
outcome [3]: inactive
AC50 [4]: 61.7 µM (active)
outcome [5]: inactive
outcome [6]: inactive

CCCCCCCCCCCCCC(=O)OCC
outcome [1]: inactive
outcome [2]: inactive
outcome [3]: inactive
outcome [4]: inactive
outcome [5]: inactive
outcome [6]: inactive

CCCCCCCCCCCCS
outcome [1]: inactive
outcome [2]: inactive
outcome [3]: inactive
outcome [7]: inactive
outcome [5]: inactive
outcome [6]: inactive
AC50 [8]: 30.7 µM (active)
AC50 [9]: 26.4 µM (active)
AC50 [10]: 20 µM (active)

CC(=O)CC(=O)N(C)C
outcome [1]: inactive
outcome [2]: inactive
outcome [3]: inactive
outcome [4]: inactive

NC(=O)c1cccnc1
outcome [1]: inactive
outcome [2]: inactive
outcome [3]: inactive
outcome [4]: inactive
outcome [5]: inactive
outcome [6]: inactive

Nc1cc([N+](=O)[O-])ccc1C(=O)O
outcome [1]: inactive
outcome [2]: inactive
outcome [3]: inactive
AC50 [4]: 51.8 µM (active)
outcome [5]: inactive

CCOCC(C)O (configuration not stated)
outcome [1]: inactive
outcome [2]: inactive
outcome [3]: inactive
outcome [4]: inactive
outcome [5]: inactive

O=C(O)c1ccccc1O
outcome [1]: inactive
outcome [2]: inactive
outcome [3]: inactive
outcome [4]: inactive
outcome [5]: inactive

CC(=O)Oc1c(C)c(C)c2c(c1C)CC[C@@](C)(CCC[C@H](C)CCC[C@H](C)CCCC(C)C)O2
outcome [1]: inactive
outcome [2]: inactive
outcome [3]: inactive
outcome [4]: inactive
outcome [5]: inactive
outcome [6]: inactive

CCCCCCC(C)O (configuration not stated)
outcome [1]: inactive
outcome [2]: inactive
outcome [3]: inactive
outcome [4]: inactive
outcome [5]: inactive
outcome [6]: inactive

CCC(=O)OCC=Cc1ccccc1
outcome [1]: inactive
outcome [2]: inactive
outcome [3]: inactive
outcome [7]: inactive
outcome [5]: inactive
outcome [6]: inactive
outcome [8]: inactive
AC50 [9]: 20 µM (active)
outcome [10]: inactive

CC(=O)C1=C(C)[C@@H]2C[C@@]3(C1)[C@H](C)CC[C@H]3C2(C)C
outcome [1]: inactive
AC50 [2]: 137 µM (active)
outcome [3]: inactive
AC50 [4]: 70.1 µM (active)
outcome [5]: inactive

C=CC(=O)OCCCCCC
outcome [1]: inactive
outcome [2]: inactive
outcome [3]: inactive
outcome [4]: inactive
outcome [5]: inactive
outcome [6]: inactive

CCCCC/C=C\C=C\C(=O)OCC
AC50 [1]: 50.4 µM (active)
AC50 [2]: 40 µM (active)
outcome [3]: inactive
outcome [4]: inactive

Nc1ccc(O)c(N)c1
outcome [1]: inactive
outcome [2]: inactive
outcome [3]: inactive
AC50 [4]: 43.9 µM (active)
outcome [5]: inactive

CCCC[N+](C)(CCCC)CCCC
outcome [1]: inactive
outcome [2]: inactive
outcome [3]: inactive
outcome [4]: inactive
outcome [5]: inactive

CCOC(=O)C=Cc1ccccc1
outcome [1]: inactive
outcome [2]: inactive
outcome [3]: inactive
outcome [7]: inactive
outcome [6]: inactive
outcome [8]: inactive
outcome [9]: inactive
outcome [10]: inactive

CCOc1ccc(NC(C)=O)cc1
outcome [1]: inactive
outcome [2]: inactive
outcome [3]: inactive
outcome [4]: inactive
outcome [5]: inactive

CCCCCc1cccc(=O)o1
outcome [1]: inactive
outcome [3]: inactive
outcome [7]: inactive
AC50 [4]: 41.5 µM (active)
outcome [5]: inactive
outcome [6]: inactive

COc1ccccc1O
outcome [1]: inactive
outcome [3]: inactive
outcome [7]: inactive
outcome [4]: inactive
outcome [5]: inactive
outcome [6]: inactive

O=C(O)c1cc2ccccc2cc1O
outcome [1]: inactive
outcome [3]: inactive
outcome [7]: inactive
outcome [4]: inactive
outcome [5]: inactive

O=C1OC2(c3ccc(O)cc3Oc3cc(O)ccc32)c2ccccc21
outcome [1]: inactive
outcome [2]: inactive
outcome [3]: inactive
outcome [8]: inactive
outcome [9]: inactive
outcome [10]: inactive

CCCCCC1CCC(=O)O1 (configuration not stated)
outcome [1]: inactive
outcome [3]: inactive
outcome [7]: inactive
outcome [4]: inactive
outcome [5]: inactive

CC(C)(CO)CO
outcome [1]: inactive
outcome [2]: inactive
outcome [3]: inactive
outcome [4]: inactive
outcome [6]: inactive
outcome [8]: inactive
outcome [9]: inactive
outcome [10]: inactive

CCO[Si](CCC#N)(OCC)OCC
outcome [1]: inactive
outcome [3]: inactive
outcome [7]: inactive
outcome [4]: inactive
outcome [5]: inactive
